# Activity calls are given as the source filed them.
# Key:
# [1] = compounds binding Alexa647 anti-His antibody – biochemical, small-molecule microarray, 635 nm fluorescence, artefact control for SMM control protein annotation, primary screen (AID 1128); conditions: higher = more signal;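 further: score merges feature fluorescence with signal-to-noise for each printed compound spot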
# [2] = tested on: Human papillomavirus type 1a E7 protein (residues 1-88); test: HPV1a E7 small-molecule binders, primary screen, biochemical, small-molecule microarray, residues 1-88, 635 nm (AID 1129); conditions: small-molecule microarray binding, fluorescence 635 nm; higher = more signal
# [3] = target: Focal adhesion kinase 1 (Homo sapiens) (UniProt Q05397); test: PTK2 protein binding on printed compound slides – biochemical, small-molecule microarray, 635/667 nm fluorescence, BSA, DTT, primary screen (AID 1130); conditions: 635 nm fluorescence, higher = more signal;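 further: composite of spot emission at 667 nm and signal to noise over triplicate slides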
# Focal adhesion kinase 1 (Homo sapiens), sequence (Q05397 whole entry, looked up): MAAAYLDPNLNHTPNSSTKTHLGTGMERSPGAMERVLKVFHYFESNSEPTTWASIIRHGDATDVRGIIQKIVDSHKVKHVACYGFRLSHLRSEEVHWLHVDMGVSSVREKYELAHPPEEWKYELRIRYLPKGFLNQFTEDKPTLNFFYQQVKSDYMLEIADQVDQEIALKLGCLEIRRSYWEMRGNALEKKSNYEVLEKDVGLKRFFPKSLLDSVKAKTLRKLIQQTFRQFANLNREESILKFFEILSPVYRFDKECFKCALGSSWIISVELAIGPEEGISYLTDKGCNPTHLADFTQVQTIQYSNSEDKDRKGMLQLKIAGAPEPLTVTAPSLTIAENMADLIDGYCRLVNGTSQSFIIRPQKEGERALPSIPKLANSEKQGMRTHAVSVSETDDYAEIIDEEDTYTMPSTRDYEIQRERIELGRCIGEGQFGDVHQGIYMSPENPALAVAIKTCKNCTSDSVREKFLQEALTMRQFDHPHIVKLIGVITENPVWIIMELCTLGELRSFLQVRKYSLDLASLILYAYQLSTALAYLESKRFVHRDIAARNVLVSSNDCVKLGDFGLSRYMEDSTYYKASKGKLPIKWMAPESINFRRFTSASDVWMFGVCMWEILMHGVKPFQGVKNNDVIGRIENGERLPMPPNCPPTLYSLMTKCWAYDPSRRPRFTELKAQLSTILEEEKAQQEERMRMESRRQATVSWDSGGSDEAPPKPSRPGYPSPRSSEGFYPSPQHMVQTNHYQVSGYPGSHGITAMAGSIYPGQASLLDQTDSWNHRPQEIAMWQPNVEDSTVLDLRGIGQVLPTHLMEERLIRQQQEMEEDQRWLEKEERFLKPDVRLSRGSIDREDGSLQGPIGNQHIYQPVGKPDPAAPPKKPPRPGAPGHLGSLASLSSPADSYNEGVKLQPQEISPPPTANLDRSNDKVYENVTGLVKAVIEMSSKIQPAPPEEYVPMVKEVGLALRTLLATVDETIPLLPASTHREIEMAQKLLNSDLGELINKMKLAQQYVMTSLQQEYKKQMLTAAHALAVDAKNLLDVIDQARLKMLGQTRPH
# [4] = tested on: Fibrinogen (Alexa647-labelled); test: Alexa647-fibrinogen binding to printed small molecules – biochemical, small-molecule microarray, 635/667 nm fluorescence, artefact control for SMM control-protein annotation, profiling panel (AID 1131); conditions: fibrinogen-A647 binding fluorescence, higher = more signal;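 further: z-score merges 667 nm fluorescence with per-spot signal-to-noise over triplicate slides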
# [5] = target: Follistatin (Homo sapiens) (UniProt P19883); test: FST protein binding to printed compounds – biochemical, small-molecule microarray, 635/667 nm fluorescence, primary screen (AID 1132); conditions: 635 nm fluorescence, higher = more signal
# Follistatin (Homo sapiens), sequence (P19883 whole entry, looked up): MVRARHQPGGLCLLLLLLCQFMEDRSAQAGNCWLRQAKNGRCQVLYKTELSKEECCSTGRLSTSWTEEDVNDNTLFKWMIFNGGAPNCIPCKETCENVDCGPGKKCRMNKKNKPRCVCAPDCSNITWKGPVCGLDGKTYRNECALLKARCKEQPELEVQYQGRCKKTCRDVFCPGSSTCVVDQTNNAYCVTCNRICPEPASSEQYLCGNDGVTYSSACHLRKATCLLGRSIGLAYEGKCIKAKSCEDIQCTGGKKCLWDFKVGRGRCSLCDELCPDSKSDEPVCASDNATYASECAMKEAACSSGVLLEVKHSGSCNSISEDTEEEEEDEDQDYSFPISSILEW
# [6] = target: Fibroblast growth factor 2 (Homo sapiens) (UniProt P09038); test: basic fibroblast growth factor binding to printed compounds – biochemical, small-molecule microarray, 635/667 nm fluorescence, primary screen (AID 1133); conditions: FGF2, fluorescence 635/667, higher = more signal
# Fibroblast growth factor 2 (Homo sapiens), sequence (P09038 whole entry, looked up): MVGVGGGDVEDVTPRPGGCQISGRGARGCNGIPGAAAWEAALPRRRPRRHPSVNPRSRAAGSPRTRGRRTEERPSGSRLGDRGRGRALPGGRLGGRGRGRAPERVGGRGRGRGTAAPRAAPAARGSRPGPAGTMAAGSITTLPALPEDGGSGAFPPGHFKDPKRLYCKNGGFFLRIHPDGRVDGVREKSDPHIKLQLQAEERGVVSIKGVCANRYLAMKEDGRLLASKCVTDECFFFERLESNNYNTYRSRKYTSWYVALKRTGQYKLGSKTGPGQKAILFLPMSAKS
# [7] = JC-1 mitochondrial potential readout, lung cancer cells – cell-based, A549, JC-1 fluorescence, basal, 24 h, 100 nL, profiling panel (AID 1138); conditions: higher = more signal;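 further: A549 lung adenocarcinoma cells under basal conditions with no added stimulus; test concentration not given here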
# [8] = tested on: Lefty1; test: Lefty1 protein binding to printed compounds – biochemical, small-molecule microarray, 635/667 nm fluorescence, primary screen (AID 1139); conditions: fluorescence 635/667, higher = more signal
# [9] = tested on: wheat germ agglutinin (Triticum aestivum), Alexa647-labelled; test: Alexa647-WGA lectin binding to printed small molecules – biochemical, small-molecule microarray, 635/667 nm fluorescence, artefact control for SMM control-protein annotation, profiling panel (AID 1140); conditions: WGA-A647 binding, 635 nm fluorescence, higher = more signal;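 further: score merges 667 nm feature emission with signal to noise over triplicate slides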
# [10] = target: Luciferin 4-monooxygenase (Photinus pyralis) (UniProt P08659); test: inhibition of purified Photinus pyralis luciferase – biochemical, luminescence, purified enzyme, 2006 set, primary screen (AID 1141); conditions: purified firefly luciferase, SteadyGlo luminescence, 30 min; higher = more signal, called active from +8 up or from −8 down;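 further: cell-free assay with purified firefly luciferase at 100 ng per well in PBS; test concentration not given here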
# Luciferin 4-monooxygenase (Photinus pyralis), sequence (P08659 whole entry, looked up): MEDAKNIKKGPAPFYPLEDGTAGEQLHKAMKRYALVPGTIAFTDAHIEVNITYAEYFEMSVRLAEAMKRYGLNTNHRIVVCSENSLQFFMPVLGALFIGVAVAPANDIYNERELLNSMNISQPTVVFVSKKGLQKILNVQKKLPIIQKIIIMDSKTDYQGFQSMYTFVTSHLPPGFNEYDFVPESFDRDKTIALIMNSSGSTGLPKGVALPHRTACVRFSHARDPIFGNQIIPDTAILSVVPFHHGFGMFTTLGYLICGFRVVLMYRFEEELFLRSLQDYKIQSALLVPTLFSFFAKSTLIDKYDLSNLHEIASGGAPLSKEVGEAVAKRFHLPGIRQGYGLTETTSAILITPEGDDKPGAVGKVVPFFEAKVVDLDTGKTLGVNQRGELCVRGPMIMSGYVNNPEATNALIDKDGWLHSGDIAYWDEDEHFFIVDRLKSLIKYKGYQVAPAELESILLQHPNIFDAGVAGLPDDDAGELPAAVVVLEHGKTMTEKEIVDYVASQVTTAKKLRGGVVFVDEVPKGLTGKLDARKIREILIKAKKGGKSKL
SMILES,composite z-score [1],composite z-score [2],composite z-score [3],composite z-score [4],composite z-score [5],composite z-score [6],z-score [7],composite z-score [8],composite z-score [9],z-score [10]
CCCCC(=C=CC[C@H](O)c1ccc(OCCO)cc1)C[C@H](O)COCc1ccccc1,0.522,0.0648,0.477,-0.56,0.163,0.501,2.19,0.235,-0.0019,-1.22 (inactive)
CC(C)CNC(=O)[C@@]1(c2ccc([N+](=O)[O-])cc2)CC(=O)N(C2CCCCC2)[C@@H]1c1ccc(CO)cc1,1.91,1.23,-0.0282,0.583,0.536,1.04,0.214,-0.35,0.29,-0.977 (inactive)
COc1ccc([Si](C)(C)[C@H]2[C@H](CCO)O[C@@]3(C(=O)N(Cc4ccc(N5C(=O)c6ccccc6Oc6ccccc65)cc4)c4ccccc43)[C@@H]2C)cc1,-0.486,-0.76,-0.266,0.348,-1.14,-0.968,1.26,-0.865,0.0124,-0.652 (inactive)
CCOC(=O)C1=CCC(c2ccccc2)N(S(=O)(=O)c2ccc([N+](=O)[O-])cc2)C1 (stereo not given),0.927,1.12,0.2,-0.773,0.0227,-0.169,0.0562,-0.111,0.599,0.864 (inactive)
CO[C@H]1O[C@H](CO)[C@@H](OC(=O)CCc2ccccc2)[C@H](OC(=O)c2cc3ccccc3[nH]2)[C@H]1OC(=O)c1cc2ccccc2[nH]1,1.37,1.01,0.332,0.824,1.26,1.31,-0.201,0.845,0.726,-0.105 (inactive)
CCCCCN1CC=CC23O[C@@H]4/C=C\CCC(C)OC(=O)C4[C@H]2C(=O)N(CCCCCCO)[C@@H]3C1=O (stereo not given in full),0.371,0.229,0.0767,-1.31,0.0532,-0.0946,1.03,0.744,-0.65,0.0812 (inactive)
O=C(O)[C@H]1C[C@H]2C(=O)N[C@@H](Cc3ccccc3)C(=O)N2[C@H]1c1cccc(OCCO)c1,1.7,-0.0006,-0.167,0.472,1.43,1.44,0.706,1.33,0.568,-0.832 (inactive)
COCCOC(=O)N1C(=O)[C@@]2(c3cc(C#Cc4ccc(OC)cc4)ccc31)[C@H](C(=O)NC[C@H](O)c1ccccc1)[C@H]1C(=O)O[C@H](c3ccccc3)[C@H](c3ccccc3)N1[C@@H]2c1ccc(OCCO)cc1,1.24,1.2,-0.103,0.801,1.29,1.01,-1.77,1.15,0.815,-0.459 (inactive)
O=C1C[C@@](C(=O)NCc2ccccc2)(c2ccc([N+](=O)[O-])cc2)[C@@H](c2ccc(CO)cc2I)N1CC12CC3CC(CC(C3)C1)C2,0.579,0.976,0.121,0.846,1.41,1.54,-1.36,1.52,1.07,1.34 (inactive)
Cc1ccc(C(C)CC(O)C2C=CC3C(=O)N(c4ccccc4)C(=O)C3N2Nc2ccc(C#N)cc2)o1 (stereo not given),1.21,1.24,0.175,1.03,1.24,0.37,0.289,0.0143,0.586,-0.993 (inactive)
CCOC(=O)C[C@H]1[C@H](OC(=O)c2ccc(C(=O)c3ccccc3)cc2)[C@@H](NC(=O)CC(C)C)c2cc(OCCCO)ccc2N1C(=O)Cc1ccc(OC)cc1,0.201,0.766,0.721,0.286,0.264,0.194,0.911,-0.215,0.675,-0.563 (inactive)
COCCOC(=O)N1C(=O)[C@@]2(c3ccccc31)[C@H](c1ccccc1OCCO)N1[C@H](c3ccccc3)[C@H](c3ccccc3)OC(=O)[C@H]1[C@@H]2C(=O)N1CCCCCCC1,0.703,1.32,3.01,0.995,1.53,1.55,-0.0428,1.71,1.63,-0.507 (inactive)
CN1C(=O)C2C=CC(C(O)c3ccc(F)cc3)N(NC(=O)OC(C)(C)C)C2C1=O (stereo not given),0.322,0.878,0.22,0.81,0.344,-0.475,-0.946,0.0813,0.381,-0.507 (inactive)
COC(=O)[C@@]1(Cc2ccccc2CN=[N+]=[N-])N=C(c2ccc(OCCCO)cc2)O[C@H]1c1ccccc1CN=[N+]=[N-],-0.242,0.113,-0.198,-0.819,-0.261,-0.167,-0.546,-1.09,0.495,-2.23 (inactive)
COC(=O)[C@@]1(Cc2ccc(F)cc2)[C@H]2c3cc(C(=O)N4CCCC4)n(CC4CC4)c3C[C@H]2CN1C(=O)c1ccccc1,2.46,1.28,0.467,1.03,1.26,0.107,0.699,-0.39,0.718,1.35 (inactive)
[N-]=[N+]=NCc1ccccc1[C@@H]1OC(c2ccc(OCCCO)cc2)=N[C@]1(Cc1ccccc1N=[N+]=[N-])C(=O)N1CCCCC1,1.97,1.24,0.182,0.816,0.845,0.483,0.909,0.082,0.756,-1.61 (inactive)
C=CCC(OC(C)=O)[C@@H]1[C@@H](N(Cc2ccc(-c3cccc(C(F)(F)F)c3)o2)C(=O)Cc2ccc(OC)cc2)c2cc(OCCCO)ccc2N1C(=O)Cc1ccc2ccccc2c1 (stereo not given in full),0.083,-1.39,-0.368,0.226,0.131,-0.501,-0.451,-0.27,-0.0571,0.149 (inactive)
COc1ccc([Si](C)(C)[C@@H]2[C@@H](CC(=O)N3Cc4ccccc4C[C@H]3CO)O[C@]3(C(=O)N(Cc4ccc(N5CCC5=O)cc4)c4ccccc43)[C@H]2C)cc1,0.365,1.05,0.315,0.358,0.825,1.57,0.199,1.44,0.283,0.205 (inactive)
O=C1C2C=CC(C(O)C=Cc3ccc([N+](=O)[O-])cc3)N(Nc3ccccc3)C2C(=O)N1c1ccccc1 (stereo not given),0.185,1.2,0.0142,1.02,1.24,0.0395,-0.0492,0.416,0.932,-1.65 (inactive)
[N-]=[N+]=NCc1ccccc1[C@@H]1OC(c2ccc(OCCCO)cc2)=N[C@]1(Cc1ccccc1)C(=O)NCCN1CCOCC1,1.16,1.18,0.533,0.514,1.31,0.41,2.27,-0.0059,0.721,-1.94 (inactive)
C[C@]1(C(=O)NCCN2CCOCC2)c2ccccc2C(=O)N(Cc2cc(F)cc(C(F)(F)F)c2)[C@H]1c1ccc(CO)cc1,3.12,0.917,0.746,0.91,0.89,-0.0787,0.815,0.443,0.294,1.05 (inactive)
COC(=O)[C@@]1(Cc2ccc(F)cc2)[C@H]2c3cc(C(=O)N(C)C)n(Cc4ccc(O)c(OC)c4)c3C[C@H]2CN1C(=O)c1ccccc1,1.15,0.575,0.489,0.977,0.0157,0.0287,-1.18,-0.0615,0.438,1.08 (inactive)

# Source: PubChem BioAssay
